Screening results: PubChem, National Center for Advancing Translational Sciences (NCATS)
Only a selection was taken, and hits are over-represented in it overall.
RE007 growth inh: less growth of the S. pombe RE007 Vpr strain | Potency, µM (titrated, usually from 92.2 µM), without a hit: at the top dose activity change, negative = less growth, most hits filed as inhibitors | actives 0.21% (n = 360,000) | S. pombe RE007 Vpr strain, BacTiter-Glo ATP luminescence, 24 h; active means well fitted falling curve with a large enough effect; inconclusive means small, poorly fitted or top-dose-only effect; inactive means no such curve, though single readings can be large or run the other way; further: potency means the concentration at half of the fitted maximal effect; on the % scale 0 is the no-effect control and ±100 the full control effect; nearly all actives have a fitted effect of over 50% in size
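Fission yeast RE007 carrying one integrated HIV-1 vpr copy, seeded at OD 0.01 in PMG+AL medium with 23 nL pinned compound. Grown 24 h at 30 degrees; viability read by BacTiter-Glo luminescence after 5 min.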
Giardia FBPA inh: inhibitors of Giardia lamblia fructose-1,6-bisphosphate aldolase | actives 0.71% (n = 290,000) | Potency, µM (titrated, usually from 59.6 µM), inactives show top-dose activity, negative = inhibition, hits mostly inhibitors | purified Giardia FBPA; further: potency means the concentration at half of the fitted maximal effect; on the % scale 0 is the no-effect control and ±100 the full control effect; nearly all actives have a fitted effect of over 55% in size
Target sequence (A8B2U2 whole entry, looked up): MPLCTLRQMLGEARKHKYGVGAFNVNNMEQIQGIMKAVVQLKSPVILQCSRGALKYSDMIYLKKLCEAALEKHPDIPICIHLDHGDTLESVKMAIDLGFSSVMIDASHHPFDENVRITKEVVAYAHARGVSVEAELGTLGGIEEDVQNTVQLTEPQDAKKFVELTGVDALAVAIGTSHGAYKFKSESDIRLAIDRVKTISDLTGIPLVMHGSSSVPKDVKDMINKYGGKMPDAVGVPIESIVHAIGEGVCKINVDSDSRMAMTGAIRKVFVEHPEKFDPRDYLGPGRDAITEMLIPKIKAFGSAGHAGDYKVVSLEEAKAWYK
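40 nM FBPA preincubated 10 min at RT with compound (up to 57.5 uM final), then substrate plus GAPDH/TPI/NAD/arsenate coupling and diaphorase/resazurin added. Fluorescence read after 20 min at RT, 525/598 nm.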
Tb PYK inh: blocks Trypanosoma brucei pyruvate kinase | Q57TT1 | TbPYK enzyme, Kinase-Glo Plus ATP luminescence, 45 min | Potency, µM (top dose mostly 76.8 µM), without a hit: top-dose activity, negative = inhibition, usual class: inhibitors | actives 0.12% (n = 410,000); further: potency means the concentration at half of the fitted maximal effect; on the % scale 0 is the no-effect control and ±100 the full control effect; nearly all actives have a fitted effect of over 50% in size
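Luminescence from Kinase-Glo Plus, added after a 45-minute room-temperature reaction, served as the end-point read-out. The enzyme and substrate were preincubated with compound before ADP (130 uM final) initiated turnover. Concentration-effect curves came from normalized qHTS data.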
CHX counter: counter-screen for Shiga toxin inhibitors: cycloheximide protein synthesis inhibition; cell reporter, cycloheximide protein synthesis inhibition counterscreen; max response, %; actives 12% (n = 300,000); AID 2314; in the data active means max response mostly above about 13%, no sharp cut-off; inactive means mostly below about 14%; further: read at 38.3 µM for the half of the compounds with a filed dose; 0% is about no effect
LmPK inhibitor: inhibitors of Leishmania mexicana pyruvate kinase. Q27686. purified LmPK, Kinase-Glo ATP luminescence, 1 h. Potency, µM (series often up to 57.5 µM), for the others: at the top dose activity change, negative = inhibition, most hits filed as inhibitors. actives 0.37% (n = 290,000); further: potency means the concentration at half of the fitted maximal effect; on the % scale 0 is the no-effect control and ±100 the full control effect
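Screened at intermediate enzyme activity to detect both inhibitors and activators: LmPK at 0.1 nM, with a 0.5 nM enzyme column as activation reference. PEP 0.5 mM, ADP 0.1 mM; ATP detected by luminescence after 1 h.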
Shiga toxin inh: blocks Shiga toxin action in Vero cells | Vero cells, Shiga toxin protein synthesis inhibition reporter | inhibition, % at 38.7 µM | actives 9.2% (n = 290,000) | AID 2315; in the data active means inhibition mostly above about 28%, no sharp cut-off; inactive means mostly below about 43%; further: 0% is about no effect
An asterisk follows results filed as active. Unless noted, the call rests on the fitted dose curve; in most records, active means well fitted curve in the direction sought with a large enough effect; inconclusive means small, poorly fitted or top-dose-only effect, or another doubt; inactive means no such curve, though single readings can be large; an effect the other way counts as inactive or inconclusive.

For COc1ccc(CC(=O)O/N=C(\N)c2ccccn2)cc1OC the results were RE007 growth inh -3%, Tb PYK inh 0%, CHX counter 35*, LmPK inhibitor 1% and Shiga toxin inh 55*.
`CCn1c(C(=O)NCc2ccccc2Br)cc2oc3ccccc3c21` gave Tb PYK inh 4%.
Screening N=C1SCC(=O)N1c1ncc(Cc2ccccc2Cl)s1 returned RE007 growth inh inconclusive, Giardia FBPA inh inconclusive, Tb PYK inh -9%, CHX counter -1, LmPK inhibitor -3% and Shiga toxin inh -20.
For CCN(C(=O)c1ccco1)c1nnc(-c2ccc(OC)cc2)s1 the results were RE007 growth inh 18%, Giardia FBPA inh -21%, Tb PYK inh -3%, CHX counter 30*, LmPK inhibitor 0% and Shiga toxin inh active.
Screening Cc1c(NC(=O)c2cccs2)cccc1-c1nc2cc(Cl)ccc2o1 returned Tb PYK inh 4%.
For CN=c1scc(C)n1/N=C/c1cc(Br)c(O)c(Br)c1 the results were RE007 growth inh -7%, Giardia FBPA inh 24%, Tb PYK inh -2%, CHX counter 18*, LmPK inhibitor 12% and Shiga toxin inh 51.
`c1ccc(NCc2nc(-c3ccccc3)no2)cc1` gave RE007 growth inh -17%, Giardia FBPA inh -1%, Tb PYK inh -2%, CHX counter 56*, LmPK inhibitor 1% and Shiga toxin inh 155*.
C=C(C)CN(CC)C(=O)CCc1nnc(CCCc2ccccc2)o1 was read as RE007 growth inh 14%, Giardia FBPA inh 0%, Tb PYK inh 5%, CHX counter 39*, LmPK inhibitor -7% and Shiga toxin inh 61*.
`O=C(c1cccc(F)c1)N1CCC2(CC1)CN(c1ccccn1)C2` gave Giardia FBPA inh -1% and Tb PYK inh 5%.
`CCOc1ccc(NC(=O)c2cc3sc(Cl)cc3n2CC)cc1` gave Tb PYK inh -2%.
Screening CN(CCOc1ccc(-c2ccn(S(=O)(=O)c3ccc(Cl)cc3)n2)cc1)c1ccccn1 returned RE007 growth inh 9%, Giardia FBPA inh -2%, Tb PYK inh -6%, CHX counter 7, LmPK inhibitor -1% and Shiga toxin inh 11.
Screening O=C(Nc1cccc([N+](=O)[O-])c1)c1ccc(CN2CCOCC2)cc1 returned RE007 growth inh 0%, Giardia FBPA inh -5%, Tb PYK inh 3%, CHX counter 39*, LmPK inhibitor 6% and Shiga toxin inh 85*.
Nc1cc(-c2ccc(Br)cc2)nn1S(=O)(=O)c1ccccc1 was read as RE007 growth inh -8%, Giardia FBPA inh -1%, Tb PYK inh -2%, CHX counter -6, LmPK inhibitor 1% and Shiga toxin inh -20.
For COc1cc(/C=N/NC(=O)c2cc3ccccc3cc2O)ccc1OCCN1CCCCC1 the results were RE007 growth inh -16%, Giardia FBPA inh inconclusive, Tb PYK inh -17%, CHX counter 42*, LmPK inhibitor 2% and Shiga toxin inh active.
`CCCN(C(=O)c1ccco1)c1nnc(-c2cccc(C)c2)s1` gave RE007 growth inh -20%, Giardia FBPA inh -7%, Tb PYK inh 0%, CHX counter 61*, LmPK inhibitor -1% and Shiga toxin inh 72*.
`CCS(=O)(=O)c1ccc(OC)c(N=Nc2ccc(O)c3ncccc23)c1` gave RE007 growth inh 18%, Giardia FBPA inh 15%, Tb PYK inh -12%, CHX counter 4, LmPK inhibitor -6% and Shiga toxin inh 7.
Screening COc1cccc(NC(=O)CCN2C(=O)C3CC=CCC3C2=O)c1 (centres undefined) returned RE007 growth inh -3%, Tb PYK inh 4%, CHX counter 49*, LmPK inhibitor -5% and Shiga toxin inh 73*.
For CC(C)C(Cl)=NOC(=O)Nc1ccc(S(N)(=O)=O)cc1 the results were RE007 growth inh 16µM* and Tb PYK inh -17%.
`CCOC(=O)/C=C/C(=O)Nc1ccccc1-c1ccccc1NC(=O)/C=C/C(=O)OCC` gave RE007 growth inh -21%, Giardia FBPA inh 5%, Tb PYK inh -12%, CHX counter 33*, LmPK inhibitor 0% and Shiga toxin inh 13.
For CC(=O)N1CCc2cc(Br)cc(S(=O)(=O)N3CCN(c4cccc(C)c4)C(C)C3)c21 (centres undefined) the results were Tb PYK inh 0%.
For O=C(O)c1ccc(N=Nc2c(O)ccc3ncccc23)cc1 the results were RE007 growth inh -20%, Giardia FBPA inh inconclusive, Tb PYK inh -10%, CHX counter 22*, LmPK inhibitor -9% and Shiga toxin inh 65.
Screening COc1ccc(C#Cc2ccc3c(=O)c4ccccc4n(C)c3c2)cc1 returned RE007 growth inh 5%, Giardia FBPA inh 3%, Tb PYK inh 7%, CHX counter 4, LmPK inhibitor -5% and Shiga toxin inh 17.
`COc1ccc(NC(=O)c2ccc(NC(=O)CCS(=O)(=O)c3cccs3)cc2)cc1Cl` gave Tb PYK inh -10%.
`C=C[C@@]1(C)CC[C@H](O)[C@H]2C(=O)CCC[C@@H]21` gave Giardia FBPA inh 3%.
Cc1cc(C)nc(SCc2ccc(C(=O)N/N=C/c3ccc(C(=O)O)cc3)cc2)n1 was read as RE007 growth inh 9%, Giardia FBPA inh -8%, Tb PYK inh 1%, CHX counter -4, LmPK inhibitor -2% and Shiga toxin inh -7.
Screening CCn1nnc(NC(=O)c2ccccc2Br)n1 returned RE007 growth inh 2%, Giardia FBPA inh 7%, Tb PYK inh -5%, CHX counter 27*, LmPK inhibitor -7% and Shiga toxin inh 71*.
`O=c1oc2ccccc2cc1-c1csc(Nc2nc3c(F)cccc3s2)n1` gave RE007 growth inh 9%, Giardia FBPA inh -2%, Tb PYK inh -17%, CHX counter 5, LmPK inhibitor 6% and Shiga toxin inh 2.
Screening Cc1ccc(-c2cc(C(=O)NCCc3ccccc3)c3ccccc3n2)cc1C returned Tb PYK inh -1%.
Screening Cc1oc2ccc(O)c(CN3CCN(C)CC3)c2c1C(=O)Nc1cccc(C(F)(F)F)c1 returned Tb PYK inh 2%.
For Cc1ccc(CS(=O)(=O)c2ncc(Cl)c(C(=O)Nc3nnc(C(C)C)s3)n2)cc1 the results were RE007 growth inh 11%, Giardia FBPA inh -17%, Tb PYK inh 7%, CHX counter 52*, LmPK inhibitor 2% and Shiga toxin inh 75*.
For CCC=CC[C@H]1C(=O)CC[C@@H]1CC(=O)OC the results were Tb PYK inh -1%.
